{"source": "the supplement of paper PMC8728848", "binders": {"B1": {"name": "ArathEULS3 TAP (Arabidopsis thaliana) (protein)", "chain": "IDENLYFQGGSMDEKTTGWRGGHVVEGLAGELEQLRARLEHHPQGQREPGGGGSLEITSLYKKAGFMEHHHQHHRHHQRDDGEDDRQSFGVPPPHVDAPPQPHGLYQSQPHFDPYAPTPQAPAPYRSETQFEPHAPPPYRSEPYFETPAPPPSFGHVSHVGHQSPNESYPPEHHRYGGYQQPSNSLLESHGDHSGVTHVAHHSSNQPQSSSGVYHKPDENRLPDNLAGLAGRATVKVYSKAEPNYNLTIRDGKVILAPADPSDEAQHWYKDEKYSTKVKDADGHPCFALVNKATGEAMKHSVGATHPVHLIRYVPDKLDESVLWTESKDFGDGYRTIRMVNNTRLNVDAYHGDSKSGGVRDGTTIVLWDWNKGDNQLWKIFPF"}}, "experiment_in_all_cases": "glycan array binding signal (z-score within array); higher = stronger binding", "conditions_in_all_cases": "glycan notation: IUPAC condensed, linker removed", "key": {"[1]": {"target": "GlcNAc(b1-3)Gal(b1-4)GlcNAc(b1-3)Gal(b1-4)GlcNAc", "how_it_was_run": "(§1)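 Negative Z-scores can be read as non-binding. The Z-score is calculated within each array and then averaged across arrays of one protein sequence at different concentrations or buffers and across linkers. Arrays, 3228 in all, were curated from the Consortium for Functional Glycomics database and kept only where the protein sequence was available.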"}, "[2]": {"target": "GlcNAc(b1-3)Gal(b1-4)GlcNAc(b1-3)Gal(b1-4)GlcNAc(b1-2)Man(a1-3)[GlcNAc(b1-3)Gal(b1-4)GlcNAc(b1-3)Gal(b1-4)GlcNAc(b1-2)Man(a1-6)]Man(b1-4)GlcNAc(b1-4)GlcNAc", "how_it_was_run": "as §1"}, "[3]": {"target": "GlcNAc(b1-3)Gal(b1-4)GlcNAc(b1-3)Gal(b1-4)GlcNAc(b1-3)Gal(b1-4)GlcNAc(b1-2)Man(a1-3)[GlcNAc(b1-3)Gal(b1-4)GlcNAc(b1-3)Gal(b1-4)GlcNAc(b1-3)Gal(b1-4)GlcNAc(b1-2)Man(a1-6)]Man(b1-4)GlcNAc(b1-4)[Fuc(a1-6)]GlcNAc", "how_it_was_run": "as §1"}, "[4]": {"target": "GlcNAc(b1-3)Gal(b1-4)GlcNAc(b1-3)Gal(b1-4)GlcNAc(b1-3)Gal(b1-4)GlcNAc(b1-3)Gal(b1-4)GlcNAc(b1-2)Man(a1-3)[GlcNAc(b1-3)Gal(b1-4)GlcNAc(b1-3)Gal(b1-4)GlcNAc(b1-3)Gal(b1-4)GlcNAc(b1-3)Gal(b1-4)GlcNAc(b1-2)Man(a1-6)]Man(b1-4)GlcNAc(b1-4)GlcNAc", "how_it_was_run": "as §1"}, "[5]": {"target": "GlcNAc(b1-3)Gal(b1-4)GlcNAc(b1-3)Gal(b1-4)GlcNAc(b1-3)Gal(b1-4)GlcNAc(b1-3)Gal(b1-4)GlcNAc(b1-2)[GlcNAc(b1-3)Gal(b1-4)GlcNAc(b1-3)Gal(b1-4)GlcNAc(b1-3)Gal(b1-4)GlcNAc(b1-3)Gal(b1-4)GlcNAc(b1-6)]Man(a1-6)[GlcNAc(b1-3)Gal(b1-4)GlcNAc(b1-3)Gal(b1-4)GlcNAc(b1-3)Gal(b1-4)GlcNAc(b1-3)Gal(b1-4)GlcNAc(b1-2)Man(a1-3)]Man(b1-4)GlcNAc(b1-4)[Fuc(a1-6)]GlcNAc", "how_it_was_run": "as §1"}, "[6]": {"target": "GlcNAc(b1-3)Gal(b1-4)GlcNAc(b1-6)[Gal(b1-3)]GalNAc", "how_it_was_run": "as §1"}, "GlcNAc(b1-3)Man": {"target": "GlcNAc(b1-3)Man", "how_it_was_run": "as §1"}, "Kdn(a2-6)Gal(b1-4)GlcNAc": {"target": "Kdn(a2-6)Gal(b1-4)GlcNAc", "how_it_was_run": "as §1"}, "[7]": {"target": "Man(a1-3)[Man(a1-6)]Man(a1-6)[Man(a1-3)]Man(b1-4)GlcNAc(b1-4)GlcNAc", "how_it_was_run": "as §1"}, "Man(b1-4)GlcNAc": {"target": "Man(b1-4)GlcNAc", "how_it_was_run": "as §1"}, "Neu5Ac(a2-3)Gal": {"target": "Neu5Ac(a2-3)Gal", "how_it_was_run": "as §1"}, "[8]": {"target": "Neu5Ac(a2-3)Gal(b1-3)GlcNAc(b1-2)Man(a1-3)[GlcNAc(b1-4)][Neu5Ac(a2-3)Gal(b1-3)GlcNAc(b1-2)Man(a1-6)]Man(b1-4)GlcNAc(b1-4)GlcNAc", "how_it_was_run": "as §1"}, "[9]": {"target": "Neu5Ac(a2-3)Gal(b1-3)GlcNAc(b1-2)[Neu5Ac(a2-3)Gal(b1-3)GlcNAc(b1-4)]Man(a1-6)[Neu5Ac(a2-3)Gal(b1-3)GlcNAc(b1-2)Man(a1-3)]Man(b1-4)GlcNAc(b1-4)GlcNAc", "how_it_was_run": "as §1"}, "[10]": {"target": "Neu5Ac(a2-3)Gal(b1-3)GlcNAc(b1-3)Gal(b1-4)GlcNAc", "how_it_was_run": "as §1"}, "[11]": {"target": "Neu5Ac(a2-3)Gal(b1-3)GlcNAc6S", "how_it_was_run": "as §1"}, "[12]": {"target": "Neu5Ac(a2-3)Gal(b1-3)[Fuc(a1-4)]GlcNAc", "how_it_was_run": "as §1"}, "[13]": {"target": "Neu5Ac(a2-3)Gal(b1-3)[Neu5Ac(a2-6)]GlcNAc(b1-3)[Fuc(a1-3)[Gal(b1-4)]GlcNAc(b1-6)]Gal(b1-4)Glc", "how_it_was_run": "as §1"}, "[14]": {"target": "Neu5Ac(a2-3)Gal(b1-4)GlcNAc(b1-2)Man(a1-3)[Neu5Ac(a2-3)Gal(b1-4)GlcNAc(b1-2)Man(a1-6)]Man(b1-4)GlcNAc(b1-4)[Fuc(a1-6)]GlcNAc", "how_it_was_run": "as §1"}, "[15]": {"target": "Neu5Ac(a2-3)Gal(b1-4)GlcNAc(b1-3)Gal(b1-4)GlcNAc(b1-3)[Neu5Ac(a2-3)Gal(b1-4)GlcNAc(b1-3)Gal(b1-4)GlcNAc(b1-6)]GalNAc", "how_it_was_run": "as §1"}, "[16]": {"target": "Neu5Ac(a2-3)Gal(b1-4)GlcNAc(b1-6)[Neu5Ac(a2-3)Gal(b1-3)]GalNAc", "how_it_was_run": "as §1"}, "[17]": {"target": "Neu5Ac(a2-3)Gal(b1-4)GlcNAc6S", "how_it_was_run": "as §1"}, "[18]": {"target": "Neu5Ac(a2-3)Gal(b1-4)[Fuc(a1-3)]GlcNAc(b1-3)Gal(b1-4)GlcNAc", "how_it_was_run": "as §1"}, "Neu5Ac(a2-3)GalNAc": {"target": "Neu5Ac(a2-3)GalNAc", "how_it_was_run": "as §1"}, "[19]": {"target": "Neu5Ac(a2-3)[GalNAc(b1-4)]Gal(b1-4)Glc", "how_it_was_run": "as §1"}, "[20]": {"target": "Neu5Ac(a2-6)Gal(b1-4)GlcNAc(b1-2)Man", "how_it_was_run": "as §1"}, "[21]": {"target": "Neu5Ac(a2-6)Gal(b1-4)GlcNAc(b1-2)[Neu5Ac(a2-6)Gal(b1-4)GlcNAc(b1-6)]Man(a1-6)[Neu5Ac(a2-6)Gal(b1-4)GlcNAc(b1-2)Man(a1-3)][GlcNAc(b1-4)]Man(b1-4)GlcNAc(b1-4)GlcNAc", "how_it_was_run": "as §1"}, "[22]": {"target": "Neu5Ac(a2-6)Gal(b1-4)GlcNAc(b1-3)Gal(b1-4)GlcNAc(b1-6)[Gal(b1-3)]GalNAc", "how_it_was_run": "as §1"}, "[23]": {"target": "Neu5Ac(a2-6)Gal(b1-4)GlcNAc(b1-3)GalNAc", "how_it_was_run": "as §1"}, "[24]": {"target": "Neu5Ac(a2-6)Gal(b1-4)GlcNAc(b1-3)[Neu5Ac(a2-6)Gal(b1-4)GlcNAc(b1-6)]GalNAc", "how_it_was_run": "as §1"}, "[25]": {"target": "Neu5Ac(a2-6)Gal(b1-4)GlcNAc(b1-6)[Gal(b1-3)]GalNAc", "how_it_was_run": "as §1"}, "[26]": {"target": "Neu5Ac(a2-6)Gal(b1-4)GlcNAc6S", "how_it_was_run": "as §1"}, "[27]": {"target": "Neu5Ac(a2-6)GalNAc(b1-4)GlcNAc", "how_it_was_run": "as §1"}, "[28]": {"target": "Neu5Ac(a2-6)GlcNAc(b1-4)GlcNAc", "how_it_was_run": "as §1"}, "[29]": {"target": "Neu5Ac(a2-8)Neu5Ac(a2-3)Gal(b1-3)GalNAc(b1-4)[Neu5Ac(a2-8)Neu5Ac(a2-3)]Gal(b1-4)Glc", "how_it_was_run": "as §1"}, "[30]": {"target": "Neu5Ac(a2-8)Neu5Ac(a2-3)Gal(b1-4)GlcNAc", "how_it_was_run": "as §1"}, "[31]": {"target": "Neu5Ac(a2-8)Neu5Ac(a2-8)Neu5Ac(a2-3)[GalNAc(b1-4)]Gal(b1-4)Glc", "how_it_was_run": "as §1"}}, "note": "The full list was thinned out, with the strongest signals kept by preference."}
{"binder": "B1", "values": [{"measurement": "glycan array binding signal (z-score)", "setting": "[1]", "result": 0.442}, {"measurement": "glycan array binding signal (z-score)", "setting": "[2]", "result": 2.26}, {"measurement": "glycan array binding signal (z-score)", "setting": "[3]", "result": 2.42}, {"measurement": "glycan array binding signal (z-score)", "setting": "[4]", "result": 0.229}, {"measurement": "glycan array binding signal (z-score)", "setting": "[5]", "result": 3.16}, {"measurement": "glycan array binding signal (z-score)", "setting": "[6]", "result": -0.045}, {"measurement": "glycan array binding signal (z-score)", "setting": "GlcNAc(b1-3)Man", "result": 0.29}, {"measurement": "glycan array binding signal (z-score)", "setting": "Kdn(a2-6)Gal(b1-4)GlcNAc", "result": 0.575}, {"measurement": "glycan array binding signal (z-score)", "setting": "[7]", "result": 3.03}, {"measurement": "glycan array binding signal (z-score)", "setting": "Man(b1-4)GlcNAc", "result": -0.658}, {"measurement": "glycan array binding signal (z-score)", "setting": "Neu5Ac(a2-3)Gal", "result": -1.33}, {"measurement": "glycan array binding signal (z-score)", "setting": "[8]", "result": -1.32}, {"measurement": "glycan array binding signal (z-score)", "setting": "[9]", "result": 1.77}, {"measurement": "glycan array binding signal (z-score)", "setting": "[10]", "result": -0.43}, {"measurement": "glycan array binding signal (z-score)", "setting": "[11]", "result": 0.337}, {"measurement": "glycan array binding signal (z-score)", "setting": "[12]", "result": 0.016}, {"measurement": "glycan array binding signal (z-score)", "setting": "[13]", "result": 2.31}, {"measurement": "glycan array binding signal (z-score)", "setting": "[14]", "result": -0.12}, {"measurement": "glycan array binding signal (z-score)", "setting": "[15]", "result": 0.575}, {"measurement": "glycan array binding signal (z-score)", "setting": "[16]", "result": -1.05}, {"measurement": "glycan array binding signal (z-score)", "setting": "[17]", "result": -0.296}, {"measurement": "glycan array binding signal (z-score)", "setting": "[18]", "result": 2.91}, {"measurement": "glycan array binding signal (z-score)", "setting": "Neu5Ac(a2-3)GalNAc", "result": 0.618}, {"measurement": "glycan array binding signal (z-score)", "setting": "[19]", "result": 0.447}, {"measurement": "glycan array binding signal (z-score)", "setting": "[20]", "result": 0.021}, {"measurement": "glycan array binding signal (z-score)", "setting": "[21]", "result": -0.647}, {"measurement": "glycan array binding signal (z-score)", "setting": "[22]", "result": -0.634}, {"measurement": "glycan array binding signal (z-score)", "setting": "[23]", "result": 0.12}, {"measurement": "glycan array binding signal (z-score)", "setting": "[24]", "result": 0.364}, {"measurement": "glycan array binding signal (z-score)", "setting": "[25]", "result": 0.429}, {"measurement": "glycan array binding signal (z-score)", "setting": "[26]", "result": -0.553}, {"measurement": "glycan array binding signal (z-score)", "setting": "[27]", "result": 0.004}, {"measurement": "glycan array binding signal (z-score)", "setting": "[28]", "result": 1.18}, {"measurement": "glycan array binding signal (z-score)", "setting": "[29]", "result": 2.9}, {"measurement": "glycan array binding signal (z-score)", "setting": "[30]", "result": -0.433}, {"measurement": "glycan array binding signal (z-score)", "setting": "[31]", "result": -0.112}]}
